According to PubChem BioAssay AID493027 (The Scripps Research Institute Molecular Screening Center, 2011):
Where “and” joins values, the source holds several entries; their conditions need not be identical. Equal values may be shown once. Among all 2,000 compounds or so, about 45 (2%) were called active. For the sample, actives were picked, then their nearest neighbours and some compounds at random. Values without a mark were called inactive.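 The calls were made as follows: active = inhibition above the screen-wide mean inhibition plus 3 SD (cut at about 44% in these data); inactive = the rest.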

These compounds were tested against Perilipin-1 (Homo sapiens) + 1-acylglycerol-3-phosphate O-acyltransferase ABHD5 (Homo sapiens) (UniProt O60240+Q8WTS1) (assay: blockers of ABHD5 binding to perilipin-1 – cell lysate, split luciferase complementation, luminescence, NIH validation set, pilot screen (AID 493027;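 also: 0% = DMSO wells with the 100% control not disclosed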)). Conditions: split G. princeps luciferase complementation, 4 h, at 7.9 µM, active compounds read high.
Chain of Perilipin-1 (Homo sapiens) + 1-acylglycerol-3-phosphate O-acyltransferase ABHD5 (Homo sapiens) (O60240 whole entry, looked up): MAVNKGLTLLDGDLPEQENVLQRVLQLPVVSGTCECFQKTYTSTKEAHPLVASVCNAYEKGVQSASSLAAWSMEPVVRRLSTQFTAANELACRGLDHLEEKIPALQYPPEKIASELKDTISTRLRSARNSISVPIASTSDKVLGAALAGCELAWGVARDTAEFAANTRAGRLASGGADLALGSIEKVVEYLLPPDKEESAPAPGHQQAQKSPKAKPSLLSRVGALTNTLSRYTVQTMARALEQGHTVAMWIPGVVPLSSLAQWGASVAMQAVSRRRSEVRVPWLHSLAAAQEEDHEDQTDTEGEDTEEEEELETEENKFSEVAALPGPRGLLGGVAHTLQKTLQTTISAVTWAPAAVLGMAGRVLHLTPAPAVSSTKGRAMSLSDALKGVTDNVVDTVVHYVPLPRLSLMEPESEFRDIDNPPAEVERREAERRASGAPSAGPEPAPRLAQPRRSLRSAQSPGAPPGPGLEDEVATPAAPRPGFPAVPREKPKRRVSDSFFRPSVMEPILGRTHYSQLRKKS
Chain of Perilipin-1 (Homo sapiens) + 1-acylglycerol-3-phosphate O-acyltransferase ABHD5 (Homo sapiens) (Q8WTS1 whole entry, looked up): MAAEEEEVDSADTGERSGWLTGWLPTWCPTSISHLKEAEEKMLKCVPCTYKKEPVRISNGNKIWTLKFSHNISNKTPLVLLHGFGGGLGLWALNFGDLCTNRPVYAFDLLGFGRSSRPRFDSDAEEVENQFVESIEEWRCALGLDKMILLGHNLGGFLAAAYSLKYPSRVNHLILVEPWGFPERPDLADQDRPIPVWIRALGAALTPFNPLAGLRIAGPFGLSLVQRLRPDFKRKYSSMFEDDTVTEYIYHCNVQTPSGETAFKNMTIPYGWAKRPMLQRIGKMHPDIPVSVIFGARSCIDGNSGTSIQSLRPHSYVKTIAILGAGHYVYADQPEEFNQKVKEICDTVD
CCOC(=O)c1cncn1C(C)c1ccccc1 (stereo not given) showed an inhibition of 1.91%. Work on Cc1ccc(/C=C2/C(=O)NC(=O)N(C)C2=O)cc1 yielded an inhibition of -3.1%. For CCOc1ccc(N2C(=O)NC(=O)/C(=C\c3cc(OC)c(OC)cc3[N+](=O)[O-])C2=O)cc1, the inhibition was 63.9% (active). Compound Cc1c2ccncc2c(C)c2c1[nH]c1ccccc12 has an inhibition of -2.7%. Work on O=C1CCCC2=C1C(c1cccnc1)Nc1ccccc1N2 (stereo not given) yielded an inhibition of -3.96%. With C[N+]1(C)[C@@H]2CC(OC(=O)[C@H](CO)c3ccccc3)C[C@H]1[C@@H]1O[C@@H]12 (stereo not given in full) the inhibition was -5.12% and 3.91%. CC(C)NC(C)C(=O)c1ccc2ccccc2c1 (stereo not given) gave an inhibition of -0.73%. With O=c1c2ccccc2nc(/C=C/c2ccc3c(c2)OCO3)n1-c1ccccc1 the inhibition was 1.81%. Work on CCn1c(O)c(C(=O)CC2NCCc3ccccc32)c(=O)n(CC)c1=S (stereo not given) yielded an inhibition of -1.08%. With COc1cc(/C=C2\C(=O)NC(=O)N(c3ccccc3)C2=O)c([N+](=O)[O-])cc1OC the inhibition was 58.1% (active). Cc1cc2c(C(C)C)c(O)c(O)c(C=O)c2c(O)c1-c1c(C)cc2c(C(C)C)c(O)c(O)c(C=O)c2c1O was tested, and the inhibition was 50.9% (active). With O=C1C=Cc2ccccc2C1=O the inhibition was 25.2%. CC(C)C[C@H]1C(=O)N2CCCC2[C@]2(O)O[C@](NC(=O)[C@@H]3C=C4c5cccc6[nH]cc(c56)CC4N(C)C3)(C(C)C)C(=O)N12 (stereo not given in full) gave an inhibition of 22.5%. CC[C@@H]1C(=O)OC[C@@H]1Cc1cncn1C was tested, and the inhibition was -9.03% and -8.34%. With COP(=S)(OC)SCN1C(=O)c2ccccc2C1=O the inhibition was 83.3% (active). Compound CC12CN3CC(C)(CN(C1)C3c1cccs1)C2=O (stereo not given) has an inhibition of -10.9%. For O=c1[nH]c(=S)n(-c2ccccc2)c(O)c1/C=N/N1CCCCC1c1cccnc1 (stereo not given), the inhibition was -7.25%. For Clc1ccc(C2NCCc3[nH]cnc32)cc1 (stereo not given), the inhibition was 1.77%. Cc1nc2ccccc2c(=O)n1-c1ccc(C(=O)O)cc1 showed an inhibition of 5.87%. With [N-]=[N+]=CC(=O)OC[C@H](N)C(=O)O the inhibition was 0.75%. In the case of O=C1C(=O)c2ccccc2-c2ccccc21, the inhibition is reported as 29.2%. In the case of Cc1ccc(-n2c(C)cc(/C=C3/C(=O)NC(=O)N(C)C3=O)c2C)cc1, the inhibition is reported as 38.2%. With C#CCN(C)C(C)Cc1ccccc1 (stereo not given) the inhibition was -10.3%. In the case of O=c1c2ccccc2[se]n1-c1ccccc1, the inhibition is reported as 90.3% (active). With NNC(=O)c1ccc(Cl)cc1 the inhibition was 1.77%.
